Values joined by “and” are separate entries in the source; they are usually repeats but may differ in a detail not shown here. Equal entries are not always repeated. Hit rate of the full screen: of about 5,500 compounds, about 2,000 (36%) were called active. Roughly 18% stayed inconclusive and do not appear here. Cut-off read from the data, not from the text of the source: active = normalized growth mostly below about 0.91 (no sharp cut-off); inconclusive = no clear call, values can overlap the other calls; inactive = mostly above about 0.92. The list shows a part of the results.
Assay: chemical genetic growth profiling, strain panel (AID 1159580);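 note: tested at 20 µM; growth read once vehicle control cultures reached saturation at 30 °C; 1 = growth at the plate median or of vehicle wells; lower values mean less growth of the strain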
Conditions: growth OD

Measured: normalized growth

COCCOC(=O)C1=C(C)NC(C)=C(C(=O)OC(C)C)C1c1cccc([N+](=O)[O-])c1 (stereo unspecified)
inactive: S. cerevisiae deletion strains, locus YJR075W, strain HOC1, stronger effect = lower value 1.01 | S. cerevisiae deletion strains, locus YKL009W, strain mrt4, stronger effect = lower value 0.967 | S. cerevisiae deletion strains, locus YKL068W, stronger effect = lower value 1 | S. cerevisiae deletion strains, locus YKL085W, strain MDH1 (second series), stronger effect = lower value 0.986 | S. cerevisiae deletion strains, locus YKL085W, strain MDH1, stronger effect = lower value 0.986 | S. cerevisiae deletion strains, locus YKL160W, strain elf1, stronger effect = lower value 1.02 | S. cerevisiae deletion strains, locus YKL190W, strain CNB1, stronger effect = lower value 0.997 | S. cerevisiae deletion strains, locus YKR001C, strain vps1, stronger effect = lower value 1.01 | S. cerevisiae deletion strains, locus YKR026C, strain gcn3, stronger effect = lower value 1.01 | S. cerevisiae deletion strains, locus YKR091W, strain srl3, stronger effect = lower value 0.995 | S. cerevisiae deletion strains, locus YLL001W, strain dnm1, stronger effect = lower value 1.01 | S. cerevisiae deletion strains, locus YLL026W, stronger effect = lower value 1 | S. cerevisiae deletion strains, locus YLL041C, strain sdh2, stronger effect = lower value 1.01 | S. cerevisiae deletion strains, locus YLR027C, strain aat2, stronger effect = lower value 1 | S. cerevisiae deletion strains, locus YLR039C, strain RIC1, stronger effect = lower value 1.02 | S. cerevisiae deletion strains, locus YLR058C, strain SHM2, stronger effect = lower value 1 | S. cerevisiae deletion strains, locus YLR102C, strain apc9, stronger effect = lower value 1.02 | S. cerevisiae deletion strains, locus YLR113W, strain HOG1, stronger effect = lower value 0.954 | S. cerevisiae deletion strains, locus YLR221C, strain rsa3, stronger effect = lower value 1 | S. cerevisiae deletion strains, locus YLR258W, strain gsy2, stronger effect = lower value 1.01 | S. cerevisiae deletion strains, locus YLR262C, strain YPT6 (second series), stronger effect = lower value 0.988 | S. cerevisiae deletion strains, locus YLR262C, strain YPT6, stronger effect = lower value 1.05 | S. cerevisiae deletion strains, locus YLR268W, strain sec22, stronger effect = lower value 0.993 | S. cerevisiae deletion strains, locus YLR320W, strain mms22, stronger effect = lower value 0.984 | S. cerevisiae deletion strains, locus YLR330W, strain CHS5, stronger effect = lower value 1.01 | S. cerevisiae deletion strains, locus YLR342W, strain FKS1 (second series), stronger effect = lower value 1.01 | S. cerevisiae deletion strains, locus YLR342W, strain FKS1, stronger effect = lower value 1.02 | S. cerevisiae deletion strains, locus YLR357W, strain rsc2, stronger effect = lower value 1.02 | S. cerevisiae deletion strains, locus YLR370C, strain arc18, stronger effect = lower value 1 | S. cerevisiae deletion strains, locus YLR371W, strain rom2, stronger effect = lower value 1.01 | S. cerevisiae deletion strains, locus YLR384C, strain iki3, stronger effect = lower value 1.02 | S. cerevisiae deletion strains, locus YLR418C, strain cdc73, stronger effect = lower value 0.974 | S. cerevisiae deletion strains, locus YML016C, strain PPZ1, stronger effect = lower value 1 | S. cerevisiae deletion strains, locus YML032C, strain rad52, stronger effect = lower value 1.01 | S. cerevisiae deletion strains, locus YML120C, strain ndi1, stronger effect = lower value 1.03 | S. cerevisiae deletion strains, locus YML124C, strain tub3, stronger effect = lower value 1.01 | S. cerevisiae deletion strains, locus YMR058W, strain fet3, stronger effect = lower value 1.02 | S. cerevisiae deletion strains, locus YMR078C, strain ctf18, stronger effect = lower value 1.02 | S. cerevisiae deletion strains, locus YMR125W, strain sto1, stronger effect = lower value 1.06 | S. cerevisiae deletion strains, locus YMR129W, stronger effect = lower value 1.01 | S. cerevisiae deletion strains, locus YMR205C, strain PFK2, stronger effect = lower value 0.979 | S. cerevisiae deletion strains, locus YMR223W, strain ubp8, stronger effect = lower value 1.01 | S. cerevisiae deletion strains, locus YMR231W, strain pep5, stronger effect = lower value 1.01 | S. cerevisiae deletion strains, locus YMR263W, strain SAP30, stronger effect = lower value 1 and 1.01 | S. cerevisiae deletion strains, locus YMR307W, strain GAS1, stronger effect = lower value 1.02 and 1.01 | S. cerevisiae deletion strains, locus YNL067W, strain RPL9B, stronger effect = lower value 0.997 | S. cerevisiae deletion strains, locus YNL071W, strain lat1, stronger effect = lower value 0.998 | S. cerevisiae deletion strains, locus YNL128W, strain TEP1, stronger effect = lower value 1.01 | S. cerevisiae deletion strains, locus YNL153C, strain GIM3, stronger effect = lower value 1 | S. cerevisiae deletion strains, locus YNL175C, strain NOP13, stronger effect = lower value 0.962 | S. cerevisiae deletion strains, locus YNL183C, strain NPR1, stronger effect = lower value 0.93 | S. cerevisiae deletion strains, locus YNL197C, strain WHI3, stronger effect = lower value 0.99 | S. cerevisiae deletion strains, locus YNL209W, strain ssb2, stronger effect = lower value 1 | S. cerevisiae deletion strains, locus YNL224C, strain SQS1, stronger effect = lower value 1.01 | S. cerevisiae deletion strains, locus YNL233W, strain BNI4, stronger effect = lower value 1 | S. cerevisiae deletion strains, locus YNL248C, strain rpa49, stronger effect = lower value 1.03 | S. cerevisiae deletion strains, locus YNL250W, strain rad50, stronger effect = lower value 1.02 | S. cerevisiae deletion strains, locus YNL271C, strain bni1, stronger effect = lower value 1.01 | S. cerevisiae deletion strains, locus YNL298W, strain CLA4, stronger effect = lower value 1 | S. cerevisiae deletion strains, locus YNL307C, strain MCK1, stronger effect = lower value 1.01 | S. cerevisiae deletion strains, locus YNL322C, strain KRE1 (second series), stronger effect = lower value 1 | S. cerevisiae deletion strains, locus YNL322C, strain KRE1, stronger effect = lower value 1.01 | S. cerevisiae deletion strains, locus YNR049C, strain mso1, stronger effect = lower value 0.993 | S. cerevisiae deletion strains, locus YNR052C, strain pop2, stronger effect = lower value 1.01 | S. cerevisiae deletion strains, locus YOL006C, strain TOP1, stronger effect = lower value 1.01 | S. cerevisiae deletion strains, locus YOL012C, strain htz1 1.04 | S. cerevisiae deletion strains, locus YOL147C, strain pex11, stronger effect = lower value 1.01 | S. cerevisiae deletion strains, locus YOR001W, strain rrp6, stronger effect = lower value 1 | S. cerevisiae deletion strains, locus YOR061W, strain CKA2, stronger effect = lower value 0.999 | S. cerevisiae deletion strains, locus YOR069W, strain VPS5, stronger effect = lower value 1.01 | S. cerevisiae deletion strains, locus YOR070C, strain gyp1, stronger effect = lower value 1.02 | S. cerevisiae deletion strains, locus YOR080W, strain dia2, stronger effect = lower value 1.01 | S. cerevisiae deletion strains, locus YOR083W, strain WHI5 (second series), stronger effect = lower value 0.986 | S. cerevisiae deletion strains, locus YOR083W, strain WHI5, stronger effect = lower value 0.974 | S. cerevisiae deletion strains, locus YOR106W, strain vam3, stronger effect = lower value 1 | S. cerevisiae deletion strains, locus YOR136W, strain idh2, stronger effect = lower value 1.01 | S. cerevisiae deletion strains, locus YOR144C, strain elg1, stronger effect = lower value 1.01 | S. cerevisiae deletion strains, locus YOR184W, strain ser1, stronger effect = lower value 1.01 | S. cerevisiae deletion strains, locus YOR231W, strain MKK1, stronger effect = lower value 0.935 | S. cerevisiae deletion strains, locus YOR265W, strain rbl2, stronger effect = lower value 0.999 | S. cerevisiae deletion strains, locus YOR270C, strain vph1, stronger effect = lower value 0.92 | S. cerevisiae deletion strains, locus YOR290C, strain snf2, stronger effect = lower value 1.03 | S. cerevisiae deletion strains, locus YOR316C, strain cot1, stronger effect = lower value 1.01 | S. cerevisiae deletion strains, locus YPL051W, strain arl3, stronger effect = lower value 1.01 | S. cerevisiae deletion strains, locus YPL055C, strain LGE1, stronger effect = lower value 1 and 1.02 | S. cerevisiae deletion strains, locus YPL078C, strain atp4, stronger effect = lower value 1.03 | S. cerevisiae deletion strains, locus YPL106C, strain sse1, stronger effect = lower value 1.08 | S. cerevisiae deletion strains, locus YPL240C, strain hsp82, stronger effect = lower value 1.02 | S. cerevisiae deletion strains, locus YPL241C, strain CIN2, stronger effect = lower value 0.985 | S. cerevisiae deletion strains, locus YPL256C, strain CLN2, stronger effect = lower value 0.955 | S. cerevisiae deletion strains, locus YPR119W, strain clb2, stronger effect = lower value 1.01 | S. cerevisiae deletion strains, locus YPR141C, strain kar3, stronger effect = lower value 1.02 | S. cerevisiae deletion strains, locus YPR163C, strain tif3, stronger effect = lower value 1.01 | S. cerevisiae deletion strains, locus YPR167C, strain met16, stronger effect = lower value 1.01 | S. cerevisiae deletion strains, strain wtn01, stronger effect = lower value 1 | S. cerevisiae strains, strain wild type, stronger effect = lower value 1
